# Measured values from PubChem BioAssay.
# Several values for one entry are separate records, joined by “and”; a condition that tells them apart may be missing. Equal entries are not always repeated. Activity calls are given as the source filed them.
# How the values were obtained:
# [1] = small molecules captured by biotinylated probe aFSTL3 – biochemical, small-molecule microarray, fluorescence 635/667, stem cell growth factor project, primary screen (AID 1064); conditions: higher = more signal;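 also: measures binding of the biotinylated anti-FSTL3 antibody to printed compounds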
# [2] = binders from COS7 lysate, DM2A8 probe, primary screen, torsin A project, cell lysate, small-molecule microarray, fluorescence 635/667 (AID 1065); conditions: higher = more signal, COS7 lysate expressing mutant human TOR1A
# [3] = small molecules captured by biotinylated probe aFGF2 – biochemical, small-molecule microarray, fluorescence 635/667, stem cell growth factor project, primary screen (AID 1067); conditions: higher = more signal;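 also: measures binding of biotinylated aFGF2 protein to printed compounds on slides; z-score merges feature fluorescence and signal-to-noise across triplicate slides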
# [4] = small molecules captured by biotinylated probe aFGF10 – biochemical, small-molecule microarray, fluorescence 635/667, stem cell growth factor project, primary screen (AID 1071); conditions: higher = more signal;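 also: score merges 667 nm spot intensity and signal to noise from triplicate slides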
# [5] = target: Neurogenic locus notch homolog protein 2 (Homo sapiens) (UniProt Q04721); assay: small molecules binding Notch2 protein – biochemical, small-molecule microarray, 635 nm fluorescence, stem cell growth factors, primary screen (AID 1073); conditions: higher = more signal
# Chain of Neurogenic locus notch homolog protein 2 (Homo sapiens) (Q04721 whole entry, looked up, canonical isoform): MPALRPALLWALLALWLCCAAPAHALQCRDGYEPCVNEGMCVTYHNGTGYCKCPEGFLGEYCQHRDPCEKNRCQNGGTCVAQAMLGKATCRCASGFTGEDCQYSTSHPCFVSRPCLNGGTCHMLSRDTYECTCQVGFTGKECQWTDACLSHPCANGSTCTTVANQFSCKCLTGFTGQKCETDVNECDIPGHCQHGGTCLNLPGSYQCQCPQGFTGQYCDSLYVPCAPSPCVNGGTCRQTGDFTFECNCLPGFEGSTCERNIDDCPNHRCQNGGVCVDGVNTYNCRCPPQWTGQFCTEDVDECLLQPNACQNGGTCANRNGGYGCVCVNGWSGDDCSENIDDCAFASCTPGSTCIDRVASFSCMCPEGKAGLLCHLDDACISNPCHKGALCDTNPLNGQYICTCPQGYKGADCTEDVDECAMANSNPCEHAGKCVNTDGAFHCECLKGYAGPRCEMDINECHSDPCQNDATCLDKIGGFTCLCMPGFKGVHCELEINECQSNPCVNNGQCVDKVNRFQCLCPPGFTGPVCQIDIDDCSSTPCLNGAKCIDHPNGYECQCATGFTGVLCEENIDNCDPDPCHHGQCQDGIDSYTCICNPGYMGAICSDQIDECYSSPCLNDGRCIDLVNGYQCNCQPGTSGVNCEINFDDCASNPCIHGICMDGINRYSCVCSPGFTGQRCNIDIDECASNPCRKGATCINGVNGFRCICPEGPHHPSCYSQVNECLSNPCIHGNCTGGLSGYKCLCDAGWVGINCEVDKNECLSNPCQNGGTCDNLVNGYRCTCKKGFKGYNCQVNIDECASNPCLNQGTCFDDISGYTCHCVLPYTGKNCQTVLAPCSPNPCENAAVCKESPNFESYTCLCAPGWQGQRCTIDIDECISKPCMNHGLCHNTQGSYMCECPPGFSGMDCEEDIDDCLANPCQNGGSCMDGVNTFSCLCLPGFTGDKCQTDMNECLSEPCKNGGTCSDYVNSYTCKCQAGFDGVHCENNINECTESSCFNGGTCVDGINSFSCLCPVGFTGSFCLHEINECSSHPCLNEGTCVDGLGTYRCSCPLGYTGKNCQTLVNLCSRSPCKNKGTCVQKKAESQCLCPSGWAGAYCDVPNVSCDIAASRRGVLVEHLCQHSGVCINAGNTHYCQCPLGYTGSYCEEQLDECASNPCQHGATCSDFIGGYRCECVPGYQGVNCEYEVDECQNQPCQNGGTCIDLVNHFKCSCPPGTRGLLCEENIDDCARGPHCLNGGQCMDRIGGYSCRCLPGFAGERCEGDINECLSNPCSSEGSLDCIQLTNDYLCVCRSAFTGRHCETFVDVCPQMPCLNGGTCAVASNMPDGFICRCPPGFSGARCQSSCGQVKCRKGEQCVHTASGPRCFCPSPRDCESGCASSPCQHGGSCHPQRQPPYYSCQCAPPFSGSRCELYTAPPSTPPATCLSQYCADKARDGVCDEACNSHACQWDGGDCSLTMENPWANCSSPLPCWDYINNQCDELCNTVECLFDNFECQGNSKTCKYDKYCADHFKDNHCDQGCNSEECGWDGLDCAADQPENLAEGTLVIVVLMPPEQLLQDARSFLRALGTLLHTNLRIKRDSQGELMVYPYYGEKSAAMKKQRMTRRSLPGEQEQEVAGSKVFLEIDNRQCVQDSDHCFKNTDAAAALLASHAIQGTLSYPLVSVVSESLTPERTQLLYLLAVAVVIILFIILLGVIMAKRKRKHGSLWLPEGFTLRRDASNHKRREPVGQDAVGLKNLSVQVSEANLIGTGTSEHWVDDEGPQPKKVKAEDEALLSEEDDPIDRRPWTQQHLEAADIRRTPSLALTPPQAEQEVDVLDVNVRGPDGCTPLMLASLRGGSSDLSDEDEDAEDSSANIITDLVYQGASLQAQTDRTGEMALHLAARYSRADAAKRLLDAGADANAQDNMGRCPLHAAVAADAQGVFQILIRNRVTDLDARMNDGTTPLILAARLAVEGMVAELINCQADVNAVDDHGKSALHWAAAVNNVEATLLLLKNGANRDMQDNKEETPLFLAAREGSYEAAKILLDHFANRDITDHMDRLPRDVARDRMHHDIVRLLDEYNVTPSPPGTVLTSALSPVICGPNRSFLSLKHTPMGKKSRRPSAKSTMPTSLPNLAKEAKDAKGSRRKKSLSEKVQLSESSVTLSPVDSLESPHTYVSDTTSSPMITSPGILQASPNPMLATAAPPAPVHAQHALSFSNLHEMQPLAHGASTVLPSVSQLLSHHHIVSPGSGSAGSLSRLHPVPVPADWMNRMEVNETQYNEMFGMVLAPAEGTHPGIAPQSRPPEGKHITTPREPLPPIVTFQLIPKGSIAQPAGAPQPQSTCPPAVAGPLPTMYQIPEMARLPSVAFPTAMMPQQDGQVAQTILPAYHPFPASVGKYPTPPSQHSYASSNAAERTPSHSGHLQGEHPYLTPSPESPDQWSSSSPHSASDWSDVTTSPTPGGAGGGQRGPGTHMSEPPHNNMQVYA
# [6] = target: Pro-neuregulin-1, membrane-bound isoform (Homo sapiens) (UniProt Q02297); assay: small molecules binding neuregulin-1 protein – biochemical, small-molecule microarray, fluorescence 635/667, psychiatric disease protein project, primary screen (AID 1075); conditions: NRG1 binding, 635 nm fluorescence, higher = more signal;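 also: score combines 667 nm spot fluorescence with signal to noise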
# Chain of Pro-neuregulin-1, membrane-bound isoform (Homo sapiens) (Q02297 whole entry, looked up, the tested form may be a part, canonical isoform): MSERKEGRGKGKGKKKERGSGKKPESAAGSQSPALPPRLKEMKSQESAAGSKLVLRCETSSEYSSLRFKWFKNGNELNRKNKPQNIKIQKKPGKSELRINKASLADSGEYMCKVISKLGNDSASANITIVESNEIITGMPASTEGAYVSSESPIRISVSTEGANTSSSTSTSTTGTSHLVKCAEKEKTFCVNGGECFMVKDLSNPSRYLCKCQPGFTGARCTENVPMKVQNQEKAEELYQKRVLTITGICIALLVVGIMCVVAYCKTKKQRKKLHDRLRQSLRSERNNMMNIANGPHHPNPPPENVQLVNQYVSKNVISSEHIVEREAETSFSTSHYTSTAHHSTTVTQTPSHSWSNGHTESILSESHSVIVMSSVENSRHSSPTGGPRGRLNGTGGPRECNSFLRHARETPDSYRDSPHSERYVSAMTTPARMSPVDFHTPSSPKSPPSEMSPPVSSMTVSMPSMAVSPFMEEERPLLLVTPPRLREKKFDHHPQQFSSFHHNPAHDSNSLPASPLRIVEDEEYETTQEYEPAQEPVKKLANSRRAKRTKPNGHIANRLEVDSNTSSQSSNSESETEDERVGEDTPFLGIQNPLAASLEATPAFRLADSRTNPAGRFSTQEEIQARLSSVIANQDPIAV
# [7] = system: Neuregulin-1 EGF-like domain; assay: small molecules binding NRG1 EGF domain – biochemical, small-molecule microarray, 635 nm fluorescence, primary screen (AID 1081); conditions: higher = more signal;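 also: binding of the protein to compounds printed on small-molecule microarray slides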
# [8] = FRG1 expression reporter modulators in myotubes – cell-based, C2C12 myotubes, firefly/Renilla luciferase, luminescence, FRG1 inhibition for FSHD, primary screen (AID 1084); conditions: FRG1 promoter luciferase, higher = more signal, called active from +8 up or from −8 down
# [9] = small molecules captured by biotinylated probe aFST – biochemical, small-molecule microarray, fluorescence 635/667, stem cell growth factor project, primary screen (AID 1086); conditions: higher = more signal;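 also: score merges 667 nm fluorescence with signal-to-noise of each printed compound spot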
# [10] = binders of probe aHhip on microarray, primary screen, stem cell growth factor project, biochemical, small-molecule microarray, fluorescence 635/667 (AID 1087); conditions: higher = more signal;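 also: score merges spot fluorescence at 667nm with spot signal to noise ratio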
SMILES,composite z-score [1],composite z-score [2],composite z-score [3],composite z-score [4],composite z-score [5],composite z-score [6],composite z-score [7],z-score [8],composite z-score [9],composite z-score [10]
COC(=O)CC=C[C@@H](C)[C@@H](CO)NS(=O)(=O)c1ccc(C)cc1,-0.659 and -0.717,0.406 and 0.605,-0.108 and -0.0656,0.242 and 0.526,0.157 and 0.444,-0.386 and -0.0111,0.081 and 0.253,0.862 (inactive) and -1.81 (inactive),0.544 and 0.35,-0.147 and 0.0505
C=CC[C@H](O)c1ccc(OCCO)cc1,0.857 and 0.327,-0.688 and 0.148,-0.153,-1.16 and -0.746,-1 and -1.04,0.524 and -0.434,0.176 and 0.997,0.831 (inactive) and 2.16 (inactive),-0.396 and -0.905,-0.261 and -0.296
COc1ccc(O[C@H]2C=C[C@@H](c3ccccc3)O[C@@H]2COC(=O)CCC(C)=NO[C@H](C)c2cn([C@H](CO)Cc3ccccc3)nn2)cc1,-0.647 and -0.694,0.535 and 0.365,-0.0682 and -0.171,0.241 and 0.038,0.203 and 0.35,0.338 and 0.692,-0.0177 and 0.384,1.61 (inactive) and 1.46 (inactive),0.0869 and -0.364,-0.0196 and 0.201
C=C[C@H](OC)[C@@H](O)c1ccc(OCCO)cc1,1.29 and 1.32,-0.768 and -0.833,-0.219 and -0.121,-1.19 and -0.295,-1.86 and -1.69,-0.102 and -0.296,0.604 and 0.0642,0.298 (inactive) and 0.277 (inactive),-1.29 and -0.821,-0.405 and -0.268
CO[C@H]1COC(=O)CC=C[C@@H](C)COC(=O)[C@@H](OCc2ccccc2)C=C[C@@H]1C,-0.773,1.86,-0.213,-0.68,-1.02,-0.212,1.14,-0.971 (inactive),-0.28,-0.0994
C=CCN(CCCCC)C(=O)C(c1cccs1)N(CCOCCO)C(=O)/C=C\C(=O)O (stereo not given),-0.192 and 0.0796,0.185 and -1.07,-0.157 and -0.113,-1.26 and -0.317,-1.84 and -1.41,-0.661 and -0.969,-0.196 and -0.609,0.874 (inactive) and 1.45 (inactive),-1.48 and -0.675,-0.0922 and -0.41
O=c1n(-c2ccccc2)c(=O)n2n1CC[C@@H]1C(=NOC[C@@H](O)COCc3ccco3)[C@H]3O[C@H]3[C@@H](O)[C@@H]12,-0.538 and -0.609,1.27 and 1.24,-0.209 and -0.258,0.265 and -0.486,-0.0496 and 0.156,-0.498 and -0.0731,0.874 and -0.672,0.193 (inactive) and -0.52 (inactive),0.0872 and 0.231,-0.0994 and -0.069
C=CCN(CCCCC)C(=O)C1N(c2c(Cl)cccc2CO)C(=O)C2C(C(=O)O)C3C=CC21O3 (stereo not given),1.15 and 1.51,-0.58 and -2.44,-0.283 and -0.216,-1.66 and -1.11,-2.36 and -1.86,-0.855 and -0.992,-0.506 and -0.277,0.887 (inactive) and 0.699 (inactive),-0.898 and -1.06,-0.169 and -0.213
CC(C)=NOCc1ccc(-c2cn([C@@H]3COC[C@H]3O)nn2)cc1,-0.401,0.032,-0.0268,0.543,0.31,-0.766,0.718,0.0937 (inactive),0.169,0.0722
